Reference: ChEMBL document CHEMBL3433997, “St. Jude Leishmania screening dataset” (2016)

Target: Glucose transporter (Leishmania mexicana) (UniProt O61059)
Assay: ST_JUDE_LEISH: Cytotoxicity at 2uM final concentration against transgenic Leishmania Mexicana promastigotes LmGT2 that are glucose transport deficient and complemented with the L. Mexicana glucose transporter 2. Activity is measured by DNA content using SYBR green in vitro
Assay type: functional

SMILES | inhibition
CCN(CC)c1ccc(C(c2ccc(N(CC)CC)cc2)c2cccc([N+](=O)[O-])c2)cc1 | 11.1%
COC(=O)c1cc2cccc(NC[C@@H](C)NC[C@H](O)c3cccc(Cl)c3)c2[nH]1 | 1.28%
COc1ccc2nc3cc(Cl)ccc3c(Nc3ccc(Sc4ccc(Nc5c6ccc(Cl)cc6nc6ccc(OC)cc56)cc4)cc3)c2c1 | 3.6%
COCC(=O)N(Cc1ccccc1-c1cccc(CNCc2ccc3c(c2)OCO3)c1)C1CCN(Cc2ccccc2)CC1 | 1.77%
O=C(Nc1cc(F)cc(F)c1)N1CCOC(CCN2CCC3(CCc4ccccc43)CC2)(c2ccc(Cl)c(Cl)c2)C1 (stereo not given) | 1.78%
COc1ccc2ncc(Cl)c(CCN3CCC(NCc4ccc5c(n4)NC(=O)CS5)CC3)c2c1 | 2.97%
CC(C)[C@H](NC(=O)c1c(CN2CCC(N3CCCCC3)CC2)c(-c2ccccc2)nc2cc(O)ccc12)c1ccccc1 | 0.91%
CON(CCCN(C)C)C(=N)N | 0.26%
COc1cccc2cc(C(=O)N[C@@H](CC(C)C)C(=O)N[C@H](/C=N/NC(=O)c3ccccc3)Cc3c[nH]cn3)oc12 | 3.92%
OC(CN1c2ccccc2Sc2ccccc21)CN(C1CCCCC1)C1CCCCC1 (stereo not given) | 3.8%
CC(C)(C)c1ccc(CNC(=O)c2ccc(-c3nc4cc(C(C)(C)C)ccc4[nH]3)cc2)cc1 | 1.77%
CSCCCN1CCC(O)(c2ccc3oc(C(=O)Nc4ccc5sc(C)nc5c4)cc3c2)CC1 | 14.7%
Brc1ccc(Nc2ccnc3cc(-c4nccs4)ccc23)cc1Oc1ccnc2cc(-c3nccs3)ccc12 | -0.86%
Cc1c(NC(=O)COc2ccc(Cl)cc2C(=O)c2cc(F)cc(C(F)(F)F)c2)ccc2ncsc12 | 7.93%
CC(=O)CSC(C=Cc1ccc(N(C)C)cc1)=Nc1ccccc1 | 63.3%
O=C(Nc1cccc(-c2ccc(-c3nc4ccccc4[nH]3)s2)c1)c1ccncc1 | 3.84%
Cc1ccc(C(=O)Nc2ccc(Nc3ccnc4cc(-c5ccncc5)ccc34)cc2O)cc1 | 1.37%
COc1ccc(CNCC2CCC(CNCCc3ccccc3)CC2)cc1Cl (stereo not given) | 2.3%
CCC1(C)N=C(N)N=C(N)N1c1ccccc1 (stereo not given) | -3.1%
O=S(=O)(Nc1ccc2nccc(N3CCNCC3)c2c1)c1ccc2oc3ccccc3c2c1 | 5.02%

SMILES | inhibition
COc1ccccc1Nc1nc(C)cc(NCc2ccc(-n3ccnc3)cc2)n1 | 3.48%
OC(CNCc1ccccc1Oc1ccccc1)c1cc(Br)cs1 (stereo not given) | 3.26%
CN(C)CCCOc1ccc(CCNCc2cccc(Oc3ccc(Cl)cc3)c2)cc1 | 13.7%
CCN(c1ccc(O)c(CN2CCCCC2)c1)c1ccc([N+](=O)[O-])cn1 | 0.72%
FC(F)(F)c1cccc2c(NN=Cc3ccccc3)ccnc12 | 1.42%
O=C(O)/C=C/c1cccc(F)c1F | 2.66%
CCCCC(=O)N(CCOC)Cc1ccc(-c2ccc(CNCCC)cn2)cc1 | 5.46%
COc1ccc(/C=C/C(=O)N2CCc3cc4nccc(N5CCN6CCC[C@H]6C5)c4cc32)cc1 | 4.53%
CCNc1cc(C(=O)N[C@@H](Cc2ccccc2Cl)[C@H](O)CNC2CCCCC2)cc(N2CCCCS2(=O)=O)c1 | -2.07%
CCCCCCCCc1c(C)nc(C)c(C#N)c1O | 5.78%
O=C(/C=C/c1ccc(Cl)c(Cl)c1)NCCCCCN1CCC(NC(=O)NC2CCCC2)CC1 | 0.26%
CNC(=O)c1cnc(Nc2ccc(OCC(O)CN(C)C)cc2)nc1Nc1cccc([N+](=O)[O-])c1 (stereo not given) | 3.56%
COc1ccccc1NC(=O)CSc1nc2cccnc2n1-c1ccccc1OC | 0.14%
COc1cc(SC)c(Br)cc1-c1nc2ccncc2[nH]1 | 4.52%
CS(=O)(=O)NCCCNCc1ccc(-c2ccc(-c3nc4cc(F)ccc4[nH]3)s2)cc1 | -2.09%
COc1cc(CCNc2nc(NCc3ccccc3-c3ccccc3)nc(N3CCC(N)CC3)n2)ccc1O | 2.4%
COc1ccc(NC(=O)N2CCCN(CCCCCNC(=O)/C=C/c3ccc(Cl)cc3)CC2)cc1Cl | 0.93%
O=S(=O)(NCCN1CCCC1)c1ccc(-c2ccc(CNCc3ccccc3)cc2)s1 | 2.5%
O=C(Nc1cccnc1)c1cc(-c2cc(Cl)ccc2O)n[nH]1 | 3.15%
O=C(NC1CCCCC1)C1CCCN(C(=O)c2ccc(O)c(-c3ccc(Cl)c(Cl)c3)c2)C1 (stereo not given) | -0.03%
